Compound activity deposited in PubChem by SRMLSC.
Rows were chosen to be rich in hits. Some 6.5% of all compounds tested hit in one or more screens of this group.
Spn DPM-DC inh: inhibitors of Streptococcus pneumoniae diphosphomevalonate decarboxylase; purified DPM-DC, PK/LDH coupled NADH fluorescence; calls only at 10 µM; hit rate 0.49% among 65,000; AID 556;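 active = the 320 compounds with the highest percent inhibition in the single-dose primary screen, excluding strongly autofluorescent ones, cut at about 32% in these data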;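 note: kinetic rate of NADH fluorescence loss reporting ADP formed by the decarboxylase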
NADH enzymes: blocks coupling enzymes of NAD/NADH assays; coupled PK/LDH NADH assays, four targets; hit rate 0.02% among 65,000; IC50, µM (highest dose often 10 µM), without a hit: top-dose inhibition;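 active = single-dose screening hits from any of four coupled enzyme assays that gave an IC50 when retested across doses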;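 note: the DPM-DC format reads NADH fluorescence rather than 340 nm absorbance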
A340 absorber: compounds absorbing at 340 nm | compound absorbance at 340 nm, fold over control | fold change at 10 µM | 65,000 tested, under 10 active | AID 708;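 active = at 10 µM dose, initial 340 nm absorbance at least 2 fold that of control wells; inactive = change under 2 fold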;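 note: initial absorbance extrapolated from kinetic A340 decline of NADH oxidation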
Spn MK inh: S. pneumoniae mevalonate kinase inhibition. purified MK, PK/LDH-coupled NADH absorbance 340 nm. hit rate 0.48% among 65,000. inhibition, % at 10 µM;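 active = ranked among the strongest by inhibition in the single 10 µM screen, a fixed top-ranked set picked for dose follow-up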
Fluor 339 460: intrinsic fluorescence of library compounds, ex339/em460 – biochemical, MLSMR library, data from DPM-DC assay, artefact control, profiling panel. compound autofluorescence, ex339/em460 nm, NADH buffer; active compounds read high; 1 = no-compound wells, NADH background. fluorescence fold increase at 10 µM. hit rate 5.5% among 65,000. AID 709;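 active = at 10 µM, mean starting fluorescence two-fold or more over control wells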;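 note: signal is the first read of a kinetic run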
PMK inhibit: S. pneumoniae PMK inhibition | hit rate 0.49% among 65,000 | purified PMK, PK/LDH-coupled NADH absorbance 340 nm | inhibition, % at 10 µM;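 active = top-ranked compounds by inhibition in the single 10 µM screen, taking a fixed number of the strongest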;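 note: 0% = full reaction with DMSO carrier and 100% = background rate without enzyme reaction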
Starred values were filed as active, the others as inactive; i = inactive; nt = no result given; + = active, no number.

SMILES	Spn DPM-DC inh	NADH enzymes	A340 absorber	Spn MK inh	Fluor 339 460	PMK inhibit
COc1ccccc1C1c2c(oc3ccc(Cl)cc3c2=O)C(=O)N1c1cc(C)on1 (stereo not given)	i	1%	1	3	1	0
Cc1ccc2c(c1)C(N1CCCC1=O)CC(c1ccco1)N2 (stereo not given)	i	1%	1	5	2.6*	0
CCc1c(C)c(C#N)c2nc3ccccc3n2c1Nc1c(C)n(C)n(-c2ccccc2)c1=O	+	15%	1	10	0.69	0
COc1cc(CNc2ccc3[nH]c(=O)[nH]c3c2)ccc1OCC(=O)NC(C)(C)C	nt	9%	0.99	5	4.9*	13
c1ccc(Cn2ncc3c2ncn2nc(-c4ccncc4)nc32)cc1	i	4%	1.1	5	1	4
Cc1ccc(C)n1-c1ccc(-c2nnc3n2CCCCC3)s1	i	6%	1.2	0	0.84	4
CCOC(=O)c1ccc(NS(=O)(=O)c2cccc3nsnc23)cc1	i	2%	1	3	1.1	9
CCOc1ccc2nc(NCCCNS(=O)(=O)c3ccccc3)c(C#N)cc2c1	i	10%	1.1	4	2.3*	10
CC(=O)c1ccc(S(=O)(=O)N(Cc2cc3cc4c(cc3[nH]c2=O)OCCO4)CC2CCCO2)cc1 (stereo not given)	i	3%	1	nt	1.2	5
N#Cc1ccccc1NC(=O)c1ccc(-c2ccccc2Cl)o1	i	6%	1.1	12	1.3	6
COCC(=O)N(Cc1cc2ccc(C)cc2[nH]c1=O)c1ccc(OC)cc1	i	3%	1	5	1.2	4
O=C(NC1CCCCCCC1)c1c(O)c2ccccc2[nH]c1=O	i	6%	1.1	6	1.1	10
COCCCn1c(-c2ccccc2)nc2ccccc2c1=O	i	1%	1	2	1.1	0
Cc1cn2nc(N)c3ccccc3c2n1	nt	8%	1	2	5*	13
CCOc1cc2[nH]c(=O)n(CC3CCC(C(=O)NC4CCCCC4)CC3)c(=O)c2cc1OCC (stereo not given)	i	5%	1.1	9	1.3	6
Cc1ccc(CNc2ccc(N3CCOCC3)c(C(=O)O)c2)s1	i	4%	1	3	2.4*	0
COCCN(C(=O)C1CC1)c1nnc(-c2cccc(C)c2)s1	i	3%	0.99	6	1.1	3
CCOc1ccccc1-c1nc(C(N)=O)c2[nH]c(=O)n(-c3ccccc3)c2n1	i	8%	1.1	0	3*	11
O=C(Nc1ccc(N2CCOCC2)c(F)c1)c1ccncc1	i	3%	1	5	1.1	9
CCc1ccc2[nH]c(=O)c(CN(Cc3ccco3)S(=O)(=O)c3ccc4c(c3)OCCO4)cc2c1	i	11%	1	8	1.4	18
COc1ccc2c3c(c(=O)oc2c1OCC(N)=O)CCCC3	nt	2%	1	10	2.5*	0
Cc1ccc2nc3c(cc(C(=O)NCC4CCCO4)c(=N)n3CCCOC(C)C)c(=O)n2c1 (stereo not given)	nt	15%	1.1	19	3.7*	10
Cc1cccc(N(CC(=O)NC2CCCC2)C(=O)CCCC(=O)Nc2ccccn2)c1	i	6%	0.99	0	1.1	17
O=C(c1ccco1)N1CCN(C(=O)c2cc(-c3ccccn3)nc3ccc(Cl)cc23)CC1	i	7%	1.1	11	1.1	5
c1ccc(C2Nc3ccccc3-c3nc4ccccc4n32)nc1 (stereo not given)	nt	5%	1.1	9	2.3*	1
SMILES	Spn DPM-DC inh	NADH enzymes	A340 absorber	Spn MK inh	Fluor 339 460	PMK inhibit
CN(C)c1oc(-c2ccccc2)nc1C#N	nt	14%	1.1	8	2.1*	20
CCOc1ccc2oc(-c3ccccc3)c(C(=O)N3CCN(CCO)CC3)c2c1	nt	4%	1	1	3.4*	6
Cc1nc2[nH]c(=O)c3c(n2n1)NC1=C(C(=O)CC(C)(C)C1)C3c1ccccc1 (stereo not given)	nt	0%	1.1	0	4*	0
CCOC(=O)c1c(-c2ccccc2)[nH]c2ccc(O)cc12	nt	5%	1.1	9	3.7*	1
COC(=O)c1[nH]c2ccc(C)cc2c1NC(=O)C1=COCCO1	i	15%	1.1	11	1.7	14
COc1ccc(-c2cn3cccnc3n2)cc1NC(=O)CC(C)C	nt	7%	1.1	0	5.2*	14
COCCCn1c(C)nc2c(c1=O)c1nc3ccccc3nc1n2CCc1ccccc1	nt	4%	1.1	0	2.4*	8
COc1ccc(N=c2oc3cc(O)ccc3cc2C(=O)NCC2CCCO2)c(OC)c1 (stereo not given)	nt	9%	1.1	4	3.8*	13
COc1ccc(-c2nnc(SCC(=O)NC(C)c3ccccc3)o2)cc1 (stereo not given)	i	2%	1	11	1.1	9
N#Cc1nc(-c2cccs2)oc1N1CCN(c2ccccc2)CC1	nt	7%	1	6	3.7*	7
CC(=O)N(CCc1ccccc1C)Cc1cc2cc3c(cc2[nH]c1=O)OCO3	nt	4%	1.1	6	3*	8
CCCn1c(-c2ccc(OC)cc2)nc2nc3ccccc3nc21	nt	12%	1.2	6	2.1*	17
O=C1c2ccccc2NC(c2ccc(F)cc2)N1Cc1ccco1 (stereo not given)	nt	5%	1.1	5	3.8*	4
N#Cc1nc(-c2ccco2)oc1N1CCN(c2ccccc2)CC1	i	11%	1	16	1.3	16
CC(=O)C1C(c2ccc(F)c(F)c2)NC(=O)NC1(O)C(F)(F)F (stereo not given)	i	6%	1	3	1.1	16
Cc1cc(C)nc(-n2nc(C)c(C3(O)C(=O)Nc4ccccc43)c2N)n1 (stereo not given)	i	2%	1.1	6	1.1	0
O=C(Nc1ccc(CN2CCOCC2)cc1)c1cc2ccccc2oc1=O	i	4%	1	1	1	8
COc1cc(-c2cc(C(F)(F)F)n3ncc(C(=O)O)c3n2)cc(OC)c1OC	i	4%	1.1	11	1.1	2
CCOC(=O)Cc1c(C)c2c(C)[nH]nc2oc1=O	i	7%	0.98	0	1.3	15
CN1CCN(c2nc3c(c(=O)n(C)c(=O)n3C)n2Cc2cccc3ccccc23)CC1	i	5%	0.98	+	1	3
CC1CCCN(C(=O)CSCC(=O)N=c2sc3ccccc3n2C)C1 (stereo not given)	i	0%	1.1	0	1.1	0
Cc1cc(F)ccc1S(=O)(=O)Nc1ccccc1C(=O)Nc1ncn[nH]1	nt	5%	1	9	2.3*	0
c1ccc2c(c1)[nH]c1c(N3CCOCC3)ncnc12	i	5%	1.1	3	1.7	2
Cn1c(=O)c2c(-c3ccccc3)n(C3CCCCC3)cc2n(C)c1=O	i	17%	1	13	1.4	31*
Cc1cc(NC(=O)NC2CCCN2S(=O)(=O)c2ccc(Cl)cc2)no1 (stereo not given)	i	4%	1	3	1.1	8
COc1ccc(OC)c2c(C)cc(NCCN3CCOCC3)nc12	nt	8%	1.1	5	2.1*	10
